The test system of assay [1] is Vero E6 infected with SARS-CoV-2. The assay can be described thus: morphology score (similarity to uninfected cells); higher = more like uninfected cells. Conditions: 24 h.
Assay [2] has the same test system. In words: SARS-CoV-2 infection rate relative to infected DMSO; higher = more infection, active = 60 or less. As to conditions: 24 h.

Turning to `CCc1nn(CCCN2CCN(c3cccc(Cl)c3)CC2)c(=O)n1CCOc1ccccc1` [nefazodone] (10 µM), the morphology score in assay [1] stood at 0.0652. Also, the SARS-CoV-2 infection rate in assay [2] was 106% (inactive).

For the compound `C1CCC(C(CC2CCCCN2)C2CCCCC2)CC1` (stereo not drawn) [perhexiline] (0.833333 µM), the morphology score in assay [1] was -0.219. For the same compound, the SARS-CoV-2 infection rate in assay [2] is 114% (inactive).

Compound `Cn1cccc1/C=C1\C(=O)NC(=O)c2ccccc21` (0.833333 µM) gave a morphology score in assay [1] of 0.0943. The SARS-CoV-2 infection rate in assay [2] was 100% (inactive).

Compound `Oc1noc2c1CCNC2` [gaboxadol] (10 µM) displayed a morphology score in assay [1] of 0.0535. Also, in assay [2], the SARS-CoV-2 infection rate was 106% (inactive).

On to `C[C@@]12CCc3occc3[C@H]1CC[C@@]13C[C@@H](CC[C@H]12)[C@@](O)(CO)C3` [cafestol] (10 µM), for which the morphology score in assay [1] was -0.0842. The SARS-CoV-2 infection rate in assay [2] is 112% (inactive).

Consider `Cc1ccc([N+](=O)[O-])cc1O` [2-methyl-5-nitrophenol] (10 µM), for which, in assay [1], the morphology score is 0.0626. For the same compound, the SARS-CoV-2 infection rate in assay [2] is 98.5% (inactive).

On to `CCc1ccc2c(-c3cccc(Cl)c3)nc(=O)n(CC)c2n1` (10 µM), for which the morphology score in assay [1] is 0.375. In assay [2], the SARS-CoV-2 infection rate was 100% (inactive).

Turning to `O=C1c2cccc(O)c2C(=O)c2c(O)cccc21` [dantron] (10 µM), in assay [1], the morphology score was -0.0545. For the same compound, the SARS-CoV-2 infection rate in assay [2] is 103% (inactive).

As for `Cc1cc([C@@H](C)Nc2ccccc2C(=O)O)c2nc(N3CCOCC3)cc(=O)n2c1` (10 µM), the morphology score in assay [1] is -0.0702. For the same compound, in assay [2], the SARS-CoV-2 infection rate was 105% (inactive).

Turning to `COc1cccc2c1C(=O)c1c(O)c3c(c(O)c1C2=O)C[C@@](O)(C(C)=O)C[C@@H]3O[C@H]1C[C@H](N)[C@H](O)[C@H](C)O1` [daunorubicin] (10 µM), the morphology score in assay [1] was -0.0163. In assay [2], the SARS-CoV-2 infection rate was 106% (inactive).

Compound `CC(=O)O[C@]1(C(C)=O)CC[C@H]2[C@@H]3C=C(Cl)C4=CC(=O)CC[C@]4(C)[C@H]3CC[C@@]21C` [chlormadinone-acetate] (10 µM) registered a morphology score in assay [1] of 0.106. Also, the SARS-CoV-2 infection rate in assay [2] is 106% (inactive).

As to `NC(=O)Nc1sc(-c2ccc(F)cc2)cc1C(N)=O` (0.833333 µM), the morphology score in assay [1] was 0.0683. For the same compound, the SARS-CoV-2 infection rate in assay [2] was 95.5% (inactive).

Compound `CCn1c(=O)[nH]c2ccccc21` (10 µM) registered a morphology score in assay [1] of 0.182. The SARS-CoV-2 infection rate in assay [2] was 92.5% (inactive).

`O=c1[nH]c2ccccc2c(=O)n1CCCN1CCN(c2ccccc2)CC1` [pelanserin] (10 µM) displayed a morphology score in assay [1] of 0.0358. The SARS-CoV-2 infection rate in assay [2] is 104% (inactive).

The compound `Cc1ccccc1C(=O)Nc1ccc(C(=O)N2CCCC(O)c3cc(Cl)ccc32)c(C)c1` (stereo not drawn) [tolvaptan] (10 µM) showed a morphology score in assay [1] of 0.0857. Also, the SARS-CoV-2 infection rate in assay [2] is 120% (inactive).

Consider `O=c1c(-c2ccc(O)cc2)coc2c([C@@H]3O[C@H](CO)[C@@H](O)[C@H](O)[C@H]3O)c(O)ccc12` [kakonein] (10 µM), for which the morphology score in assay [1] is -0.0186. Besides, the SARS-CoV-2 infection rate in assay [2] is 103% (inactive).

As to `CN1CCN(CCCCN2C(=O)CN(/N=C/c3ccc(-c4ccc(Cl)cc4)o3)C2=O)CC1` [azimilide] (10 µM), the morphology score in assay [1] was found to be 0.0199. For the same compound, the SARS-CoV-2 infection rate in assay [2] was 102% (inactive).

`CC1=C(C(=O)O)N2C(=O)[C@@H](NC(=O)[C@H](N)c3ccc(O)cc3)[C@H]2SC1` [cefadroxil] (10 µM): in assay [1], the morphology score is -0.016. The SARS-CoV-2 infection rate in assay [2] was 108% (inactive).

Regarding `N#Cc1cccc(-c2nc(-c3cccnc3)no2)c1` (10 µM), in assay [1], the morphology score came out at 0.143. In addition, the SARS-CoV-2 infection rate in assay [2] was 98.5% (inactive).

Turning to `C=CC(=O)Nc1cccc(Nc2nc(Nc3ccc(NC4CN(CCF)C4)cc3OC)ncc2C(F)(F)F)c1` (0.833333 µM), in assay [1], the morphology score is -0.356. For the same compound, the SARS-CoV-2 infection rate in assay [2] is 118% (inactive).

Consider `O=C(O)C(F)(F)C(F)(F)C(F)(F)C(F)(F)C(F)(F)C(F)(F)C(F)(F)F` [ammonium-perfluorocaprylate] (10 µM), for which the morphology score in assay [1] is -0.0312. Moreover, in assay [2], the SARS-CoV-2 infection rate is 112% (inactive).

Consider `CN1CC[C@@]2(C)c3cc(O)ccc3N(C)[C@@H]12` [eseroline-(-)] (10 µM), for which the morphology score in assay [1] stood at 0.137. Besides, the SARS-CoV-2 infection rate in assay [2] is 97% (inactive).

Consider `CCc1cc(O)c(Oc2ccc(C(N)=O)cc2F)cc1F` (10 µM), for which the morphology score in assay [1] was 0.0909. In addition, the SARS-CoV-2 infection rate in assay [2] is 95.5% (inactive).

For the compound `CCC(C)(Oc1ccc(C2(c3ccc(OC(C)(CC)C(=O)O)cc3)CCCCC2)cc1)C(=O)O` (stereo not drawn) [clinofibrate] (10 µM), the morphology score in assay [1] came to 0.0154. Moreover, the SARS-CoV-2 infection rate in assay [2] is 112% (inactive).

These data come from the supplement of paper PMC13380429.
